Screens: PubChem, National Center for Advancing Translational Sciences (NCATS)
A selection: hits, their analogues and other compounds. The true share with any hit is near 11%.
IMPase cell inh – IMPase inhibition in cells; P97697; CHO-M1 cells, IP1 accumulation, HTRF TR-FRET ratio; inhibition (IP1 accumulation), % at 46.1 µM; 120,000 tested, under 10 active; active = well fitted curve in the direction sought with a large enough effect in the signal ratio, not every such curve was filed as active; inconclusive = small, poorly fitted or top-dose-only effect, or a change in a side signal; inactive = no such curve, though single readings can be large or run the other way; the % refers to the signal ratio;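 note: cells stimulated with carbachol in lithium chloride buffer; plate controls were DMSO basal wells for no effect and reference inhibitor wells for full effect; higher means more IMPase inhibition seen as more IP1 and lower FRET ratio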
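In this qHTS, compounds (final up to 46 uM) act on CHO-M1 cells that are then activated through the M1 receptor with carbachol, in pH 7.4 buffer containing 50 mM LiCl, for 30 min. IP1 accumulation is quantified by the IP-One immunoassay.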
IMPase Li cell – IMPase inhibition in cells with lithium potentiation; CHO-M1 cells, IP1 TR-FRET (IP-One), carbachol + lithium; Potency, µM (highest dose often 59.4 µM), for inactives: at the top dose activity, negative = IMPase inhibition, actives largely listed as inhibitors; 210,000 compounds, 0.35% hits; AID 1457;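 note: IP1 builds up when IMPase is blocked and the TR-FRET signal falls; potency is the fitted concentration of half-maximal effect; plate controls were basal vehicle for no effect and high inhibitor control for full effect; nearly all actives have a fitted effect of over 50% in size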
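CHO-M1, 2000 cells/well, 16–30 h culture; cpd + low Li+, 30 min 37C; lysis with d2-IP1/Eu-anti-IP1 Ab, 10 min RT; TR-FRET 665/620 ratio and 620 channel; AC50 via Hill.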
ALDH1A1 block – inhibitors of human aldehyde dehydrogenase 1A1 | 220,000 compounds, 7.3% hits | Potency, µM (doses to about 75.3 µM), without a hit: at the highest dose activity, negative = inhibition, most hits filed as inhibitors | P00352 | AID 1030 | Purified ALDH1A1, NADH fluorescence, propionaldehyde substrate; active = well fitted inhibition curve with a large enough effect, not every such curve was filed as active; inconclusive = small, poorly fitted or top-dose-only effect, or another doubt; inactive = no such curve, though single readings can be large or run the other way;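 note: potency is the fitted concentration of half-maximal effect; plate controls were no enzyme wells and a reference inhibitor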
Target sequence (P00352 whole entry, looked up): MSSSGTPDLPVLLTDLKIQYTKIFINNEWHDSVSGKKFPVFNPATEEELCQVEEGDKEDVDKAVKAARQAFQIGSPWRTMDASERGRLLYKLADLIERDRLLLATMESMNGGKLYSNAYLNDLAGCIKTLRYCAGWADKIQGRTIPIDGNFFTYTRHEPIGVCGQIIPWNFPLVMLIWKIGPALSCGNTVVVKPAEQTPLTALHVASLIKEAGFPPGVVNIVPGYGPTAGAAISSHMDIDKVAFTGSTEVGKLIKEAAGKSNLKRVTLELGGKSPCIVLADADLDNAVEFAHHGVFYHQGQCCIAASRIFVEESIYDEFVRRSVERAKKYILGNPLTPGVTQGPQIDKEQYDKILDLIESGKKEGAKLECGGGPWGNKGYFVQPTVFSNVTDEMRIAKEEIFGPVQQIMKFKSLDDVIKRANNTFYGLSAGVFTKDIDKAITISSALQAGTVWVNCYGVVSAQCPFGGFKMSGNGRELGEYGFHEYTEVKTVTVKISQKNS
HPGD inh – HPGD (human) dehydrogenase inhibition; 150,000 compounds, 4.3% hits; purified HPGD, NADH fluorescence kinetic, PGE2 substrate; Potency, µM, inactives show at the top dose activity change, negative = inhibition, usual class: inhibitors; active = well fitted inhibition curve with a large enough effect, not every such curve was filed as active; inconclusive = small, poorly fitted or top-dose-only effect, or another doubt; inactive = no such curve, though single readings can be large or run the other way; note: potency is the fitted concentration of half-maximal effect
Target sequence (P15428 whole entry, looked up): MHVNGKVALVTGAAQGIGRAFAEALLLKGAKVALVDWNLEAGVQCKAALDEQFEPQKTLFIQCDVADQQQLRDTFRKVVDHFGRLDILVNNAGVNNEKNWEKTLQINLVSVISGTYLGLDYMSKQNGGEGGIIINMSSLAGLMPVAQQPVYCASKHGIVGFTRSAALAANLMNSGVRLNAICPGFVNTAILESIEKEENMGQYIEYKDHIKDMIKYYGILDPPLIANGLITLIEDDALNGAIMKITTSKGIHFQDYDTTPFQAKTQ
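20 nM HPGD preincubated 15 min at room temperature with compound in 50 mM Tris-HCl pH 8, 0.01% Tween 20. Started with 1 mM NAD+ and 30 uM prostaglandin E2; NADH fluorescence (360/450 nm) read 5 times over 30-s intervals, last minus first.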
PNC assembly inh – inhibitors of perinucleolar compartment assembly. PC3M PTB-GFP, PNC prevalence imaging, 16 h; stronger effect = lower value. activity change (PNC), negative = inhibition, % at 10 µM. 140,000 compounds, 3.1% hits;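 active = readout at or below -70, meaning at least 70% loss of cells showing the perinucleolar compartment, a nuclear body marking cancer cells; inconclusive = readout between -30 and a set limit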;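 note: plate controls were DMSO wells for no effect and camptothecin positive control wells for full effect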
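PC3M cells stably expressing PTB-GFP, 750–1000 cells/well, treated 16 h at 37 °C with compound (23 nl of library stock), in duplicate. After paraformaldehyde fixation and Hoechst stain, imaged at 20x; PNC prevalence scored by image analysis.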
NPSR antag – antagonists of human neuropeptide S receptor cAMP signaling | Q6W5P4 | CHO-NPSR cells, cAMP TR-FRET, antagonist mode | Potency, µM (series often up to 38.3 µM), inactives show at the top dose activity change, negative = inhibition, actives largely listed as inhibitors | 220,000 compounds, 1% hits | AID 1461; note: potency is the fitted concentration of half-maximal effect; nearly all actives have a fitted effect of over 50% in size
Starred values were filed as active, the others as inactive; ? = inconclusive; nt = no result shown; [ ] = another dose, or the depositor's remark. Unless noted, calls come from the whole dose curve; as a rule, active = well fitted curve in the direction sought with a large enough effect; inconclusive = small, poorly fitted or top-dose-only effect, or another doubt; inactive = no such curve, though single readings can be large; an effect the other way counts as inactive or inconclusive. Unless noted, % is set by controls: 0 for no effect and ±100 for the full control effect.

SMILES	IMPase cell inh	IMPase Li cell	ALDH1A1 block	HPGD inh	PNC assembly inh	NPSR antag
CCOC(=O)NC(N(O)c1cccc(Cl)c1)C(Cl)(Cl)Cl (stereo not given)	nt	nt	8.9µM*	nt	nt	?
CC(=O)c1ccc(Sc2nnnn2-c2ccccc2)c([N+](=O)[O-])c1	nt	14%	16µM*	-16%	-6	-16%
CC1=NNC(=O)C1CC(=O)N/N=C/C(Br)=C/c1ccccc1 (stereo not given)	nt	nt	nt	nt	nt	9%
Cc1noc(C(=O)N2CC3(C)CC2CC(C)(C)C3)c1Cl (stereo not given)	9	1%[38.3 µM]	18µM*	-8%	?	-1%[46.1 µM]
CCOc1cc(NC(=S)Nc2ccccc2OC)c(OCC)cc1NC(=O)c1ccccc1C	9	2%[38.3 µM]	?	?	-109*	?
COc1cccc(C2=NNC(=NCc3ccccc3)SC2)c1	nt	7%	?	nt	nt	-35%
COc1cc2c(cc1OC)CN(C(=O)COc1ccc(C)c(C)c1)CC2	4	0%[38.3 µM]	-10%	-12%	?	-16%[46.1 µM]
O=C(Nc1ccc(NC(=O)c2ccccc2Cl)nc1)c1ccncc1	nt	0%	-14%	nt	nt	-14%
CC1=CC(=C2C(=O)c3ccccc3C2=O)C=C(C)N1Cc1ccco1	11	15%[38.3 µM]	7.9µM*	-16%	37	-30%[46.1 µM]
Cc1cc(C(=O)OCC(=O)c2cccs2)c2ccccc2n1	nt	7%	?	nt	nt	12%
Nc1ccc2nc(-c3ccc(Cl)cc3)[nH]c2c1	-19	10µM*	?	?	28	2%[46.1 µM]
CC(C)Oc1ccc(C(=O)N2CCCc3ccccc32)cc1	2	0%[38.3 µM]	?	22µM*	22	-21%[46.1 µM]
COC(=O)c1c(C)oc2c1cc(NS(=O)(=O)c1cccs1)c1ccccc12	4	35%[38.3 µM]	7.9µM*	-2%	21	-11%[46.1 µM]
Cc1c(-c2nc(N)nc(Nc3ccccc3F)n2)oc2ccccc12	-7	21%[38.3 µM]	?	?	61	?
CCCCOCCOCCOCCCC	nt	12%	7%	-1%	nt	nt
O=C1NCCCC2c3cc(O)c4ccccc4c3OC12N1CCCCC1 (stereo not given)	?	-2%[38.3 µM]	?	-11%	?	-28%[46.1 µM]
CC(OC(=O)c1nn(C)c(=O)c2ccccc12)C(=O)NCc1ccc2c(c1)OCO2 (stereo not given)	8	13%[38.3 µM]	?	20µM*	-23	7%[46.1 µM]
Cc1ccc(C(c2c(C)[nH][nH]c2=O)c2c(C)[nH][nH]c2=O)cc1[N+](=O)[O-]	nt	1%	-7%	-18%	38	16%
COc1ccc(CC(=O)Nc2nnc(SCc3ccccc3)s2)cc1S(=O)(=O)N1CCOCC1	5	27%[38.3 µM]	?	-17%	15	-20%[46.1 µM]
CCOc1ccc(S(=O)(=O)NCc2ccco2)c2ccccc12	4	1%[38.3 µM]	14µM*	?	12	-6%[46.1 µM]
CC(=O)Nc1ccc(N2CCN(Cc3ccccc3F)CC2)cc1	-5	-2%[38.3 µM]	9%	8%	10	0%[46.1 µM]
Cc1cc(C(C)C)n2c(nc3ccccc32)c1C#N	nt	1%	12%	nt	nt	-3%
CC1CCCCN1C(=O)C(Cc1ccccc1)N1C(=O)C2CCCCC2C1=O (stereo not given)	9	6%	10%	0%	-2	13%
O=C(CC1Sc2ncnn2C1=O)Nc1ccc(Cl)cc1 (stereo not given)	nt	3%	7.9µM*	nt	nt	-5%
CCC(C)NC(=O)C(CCSC)NC(=O)c1ccccc1 (stereo not given)	-7	11%[38.3 µM]	5%	3%	28	-8%[46.1 µM]
SMILES	IMPase cell inh	IMPase Li cell	ALDH1A1 block	HPGD inh	PNC assembly inh	NPSR antag
Cc1ccccc1N1CC(C(=O)Nc2nnc(SCC(=O)Nc3nccs3)s2)CC1=O (stereo not given)	nt	-19%	16µM*	-29%	4	9%
CSc1nc2c(c(=O)[nH]1)C(c1cccc(Br)c1)CC(=O)N2 (stereo not given)	nt	4%	0%	nt	nt	-6%
Cc1ccccc1CNc1ccc(C(CC(N)=O)NC(=O)c2ccc(Br)cc2)cc1[N+](=O)[O-] (stereo not given)	nt	nt	nt	nt	nt	-11%
CCCN1CCN(C(=O)CCCn2c(C)c3cnn(-c4ccccc4)c(=O)c3c2C)CC1	13	13%[38.3 µM]	28µM*	-7%	7	-8%[46.1 µM]
CCOC(=O)C(=CNc1ccc(NC2=NCC(C)S2)cc1)C(=O)OCC (stereo not given)	nt	-3%	3%	14µM*	?	5%
Cc1onc(-c2ccccc2Cl)c1C(=O)NC(=S)NCC(=O)c1ccccc1	nt	10µM*	?	nt	nt	?
C[C@@H](C(=O)Nc1ccc2ccccc2c1)[C@H]1C[C@]1(C)[C@H](NC(=O)c1cnccn1)c1ccccc1	nt	13%	11µM*	-9%	-91*	-28%
Cc1ccc(NC(=O)CC2Nc3ccccc3NC2=O)cc1C (stereo not given)	2	nt	nt	nt	nt	nt
CC1(C)CC(CC(=O)Nc2ccccc2[N+](=O)[O-])C(=O)O1 (stereo not given)	nt	-6%	?	-21%	?	12%
Cc1cc(C)c2c(C)c(C(=O)NCc3ccncc3)oc2c1	-4	2%	1%	-24%	-100*	-1%[46.1 µM]
Cc1c(C2=CCN(S(=O)(=O)c3ccc(Br)cc3)CC2)c2ccccc2n1C	nt	12%	-14%	-25%	30	-3%
O=C(O)c1ccccc1SC1CC(=O)N(c2cccc3ccccc23)C1=O (stereo not given)	nt	nt	nt	nt	nt	15%
Cc1noc(C)c1-c1ccc2ncnc(N(C)Cc3ccco3)c2c1	nt	-8%	5%	13µM*	nt	nt
COc1ccc(NC(=O)Cc2coc3cc(C)ccc23)cn1	nt	-3%	-6%	nt	nt	17%
O=C(Nc1cccnc1)c1ccccc1Oc1ccccc1	4	44%[38.3 µM]	18µM*	-15%	-11	-14%[46.1 µM]
CCOC(=O)c1sc(NC(=O)c2cccc(S(=O)(=O)N3CCN(C)CC3)c2)cc1C	-2	1%[38.3 µM]	?	25µM*	-12	?
Cc1ccc(S(=O)(=O)N2CC=C(c3ccc(F)cc3)CC2)cc1	1	3%	9%	-14%	-80*	-5%
CC1(C)CC(=O)C2=C(C1)NC(SCC(=O)Nc1ccccc1)=C(C#N)C21CCCCC1	10	7%[38.3 µM]	22µM*	?	9	?
CN1CCN(CCCNC(=O)c2ccc(CSCc3cccc(Cl)c3)o2)CC1	-3	-30%[38.3 µM]	5%	-3%	68	3%[46.1 µM]
